Reference: PubChem BioAssay AID743279 (National Center for Advancing Translational Sciences (NCATS), 2014)
The campaign covered roughly 360,000 compounds. About 17,000 (4.7%) were called active. Another 5% or so got no clear call; they are omitted. Cut-off read from the data, not from the text of the source: active = activity change below about -50%; inconclusive = mostly about -30% to -49%; inactive = weaker than that. Only a selection was taken, and actives are over-represented in it overall.

Experiment: qHTS for Inhibitors of Inflammasome Signaling: IL-1-beta AlphaLISA Primary Screen
Conditions: THP-1 LPS/ATP IL-1B secretion, 16 h; at 57.5 µM, hits give low values
In short: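 Secreted IL-1B measured by AlphaLISA bead assay after 16 h compound exposure of THP-1 cells; compounds (final up to 57.5 uM) added 1 h before LPS (250 ng/mL) and ATP (1.25 mM) stimulation; lower signal means less secretion.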
% is set by controls: 0 for no effect and ±100 for the full control effect.

SMILES	activity change
CCC(C)NCCOCCOc1ccc(Br)cc1C (centres undefined)	-17.9% (inactive)
CC(CO)N1CCS(=O)(=O)CC1 (centres undefined)	19.8% (inactive)
CCOc1ccc(/C=C(/C#N)c2nnc(N3CCOCC3)n2-c2ccccc2)cc1OC	-13.1% (inactive)
COc1ccc(C(O)c2nc(-c3ccc4c(c3)OCO4)cs2)cc1 (centres undefined)	-22.4% (inactive)
CCCCCCCCCCOC(=O)Cn1c(COc2cccc(OC)c2)[n+](C)c2ccccc21	-79.3% (active)
CC1(C)Cc2ccccc2-c2nc(CN3CCOCC3)[nH]c(=O)c21	0% (inactive)
OC(c1ccccc1)c1nc(/C=C/c2ccc(C(F)(F)F)cc2)cs1 (centres undefined)	15.3% (inactive)
O=C(Nc1nnc([C@H]2C[C@H](O)[C@@H](CO)O2)s1)c1cccc(Cl)c1	25.3% (inactive)
Cc1ccc(SC(CC(=O)c2ccc(C(C)(C)C)cc2)C(=O)O)cc1 (centres undefined)	-93.8% (active)
O=C(NCc1ccccc1)C1=C[C@H](C2CC2)C[C@H](OCc2ccc(CO)cc2)O1	-25.1% (inactive)
CCN(CC)C(=O)c1sc(NC(=O)c2ccco2)c(C#N)c1C	-26.1% (inactive)
CCOC(=O)c1c(CN2CCOCC2)n(-c2ccccc2)c2ccc(O)cc12	-54.1% (active)
CCN(CC)C(=O)C(C)N1c2cccc3cccc(c23)S1(=O)=O (centres undefined)	13.2% (inactive)
Cc1ccc(CC2(C)C(=O)Nc3ccc(OC(F)(F)F)cc32)cc1 (centres undefined)	-8.4% (inactive)
CCC(C)C(CO)NC(=O)/C=C/[C@H]1O[C@@H](n2cnc3c(NC(=O)c4ccccc4)ncnc32)[C@H](O)[C@@H]1O (some centres undefined)	-22% (inactive)
CCc1ccc(NC(=O)Nc2ccncc2)cc1	-73.4% (active)
O=C1OCCN1C(=O)[C@H]1[C@H](c2ccc(F)cc2)C(c2ccccc2)=NN1c1ccc(Br)cc1	-15.9% (inactive)
COc1ccc(-c2cc3nc(NCCOc4ccccc4)ccn3n2)cc1	-17.4% (inactive)
CCOc1ccc(S(=O)(=O)N2CCN(C(=S)NCC3CCCO3)CC2)cc1 (centres undefined)	8.09% (inactive)
O=C(O)c1ccccc1N=N/C(=N/Nc1cc(S(=O)(=O)O)ccc1O)c1ccccc1	-57.4% (active)
COc1ccc(OC)c(C(=O)c2coc3ccc(OC)cc23)c1	5.54% (inactive)
O=C(OCc1cn(-c2ccc(Cl)c(Cl)c2)nn1)c1ccccc1Cl	-2.76% (inactive)
COC(=O)c1cc2c(N)c(C(=O)c3ccc(Cl)cc3)sc2nc1C(OC)OC	-7.51% (inactive)
N#CC1(Nc2ccc3c4c(cccc24)CC3)CCCCC1	0% (inactive)
C=CCn1c(Cn2nnc3ccccc32)nnc1SCC(=O)N/N=C/c1cc(Br)cc(OC)c1O	1% (inactive)
Nc1nc2c(ncn2[C@@H]2O[C@H](CNCc3ccc(OCCCN4CCOCC4)cc3)[C@@H](O)[C@H]2O)c(=O)[nH]1	16.8% (inactive)
Nc1ccccc1Sc1cc(Cl)nnc1Cl	4.28% (inactive)

SMILES	activity change
CN1CCN(c2ccncc2S(=O)(=O)N2CCCC2)CC1	21.6% (inactive)
CCOc1ccc(C(C)=O)cc1COC(=O)CNC(=O)c1cccs1	-9.33% (inactive)
S=C(Nc1cccc(Cl)c1)Nc1ccc2c(c1)OCCO2	-23.6% (inactive)
O=C(NCC1CCCO1)c1ccc2ccccc2n1 (centres undefined)	3.35% (inactive)
O=[N+]([O-])c1ccc(C=Nc2ccc(Cl)cc2Cl)s1	-106% (active)
CC(=O)NC(Cc1c[nH]c2ccccc12)C(=O)O (centres undefined)	35% (inactive)
O=[N+]([O-])c1cccc(S(=O)(=O)NCc2ccccn2)c1	11.4% (inactive)
C[C@@H]1CN([C@H](C)CO)C(=O)c2cc(Br)cnc2O[C@@H]1CN(C)Cc1cncnc1	-0.234% (inactive)
CCN1C(=O)[C@H]2[C@@H](c3ccccc3)N[C@]3(CCCN(Cc4ccc(C)cc4)C3=O)[C@H]2C1=O	-7.34% (inactive)
NC(=O)c1ccc(N2CCCC2)nc1	5.48% (inactive)
COc1ccc(-c2cc(C(=O)N(C)CC(=O)Nc3ccccc3Cl)c3ccccc3n2)cc1OC	-52.1% (active)
C/C(=N\OCC(=O)O)c1ccc(Cl)cc1	0% (inactive)
O=C(Nc1ccn(CCCNCc2ccc3[nH]ccc3c2)c(=O)n1)OCc1ccccc1	-20.2% (inactive)
COc1ccc2c(c1OC)C(=O)OC2Nc1nc(-c2ccccc2)cs1 (centres undefined)	-117% (active)
CC(=O)C12CC(C)=C(C)CC1CC1C3CCC4=CC(=O)CCC4(C)C3CCC12C (centres undefined)	-14.2% (inactive)
NC(c1csc(NC(=O)Nc2cccc(C(F)(F)F)c2)n1)C1CCCCC1 (centres undefined)	-111% (active)
CC(C)C[C@@H]1Cc2[nH][nH]c(=O)c2[C@H](CCc2ccccc2)O1	-2.24% (inactive)
COC(=O)c1ccc2nc(-c3ccc(Cl)cc3)c(Cc3cccc(F)c3)n2c1	58.6% (inactive)
Cc1cccc(C)c1NC(=O)N1CC(C)OC(C)C1 (centres undefined)	-6.92% (inactive)
CCN(C[C@H]1N[C@@](Cc2ccccc2)(C(=O)OC)[C@H]2C(=O)N(Cc3ccccc3)C(=O)[C@@H]12)C(=O)c1ccc(C)cc1	-54.1% (active)
OC[C@@H]1CN(Cc2ccc(-c3ccccc3)cc2)C[C@H](n2cnc3c(NC4CCCC4)ncnc32)O1	-3.87% (inactive)
COc1ccc(Cc2nnc(NC(=O)c3ccc(OC)cc3OC)s2)cc1	-81.7% (active)
CCCNC(=O)C1(C)CCCN(C(=O)c2oc3ccccc3c2C)C1 (centres undefined)	35.7% (inactive)
COc1ccccc1CNCc1cccs1	10.3% (inactive)
CCOC(=O)CCCNC(=O)COC(=O)/C=C/c1ccc2c(c1)OCO2	-11.7% (inactive)
Fc1ccc(-c2ccc(-c3nn4c(-c5ccco5)nnc4s3)o2)cc1	-8.52% (inactive)
COC(=O)[C@]12CCCCC=C1N(Cc1ccco1)C(=O)[C@H](CC(=O)NCC1CCCCC1)C2	-8.27% (inactive)
